Screening results as filed in PubChem BioAssay.
An excerpt weighted towards active compounds, which were near 2.3% of everything screened.
USP1-UAF1 inh: USP1/UAF1 (human) deubiquitinase inhibition. O94782. Potency, µM (series often up to 57.1 µM), hits mostly inhibitors. recombinant USP1/UAF1, Ub-Rhodamine cleavage fluorescence. 0.23% of 390,000 active; note: nearly all actives have a fitted effect of over 60% in size
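USP1/UAF1 complex at 1 nM was preincubated with compound for 15 min at room temperature, then Ub-Rho substrate (150nM final) was added. Fluorescence (480/540 nm) was read kinetically, 6 reads every 60 seconds.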
FBPA coupling cs: inhibits coupling enzyme system, counter-screen for aldolase hits. coupling enzyme system counterscreen, AmpLite Red fluorescence. activity change, negative = inhibition, % at 58.2 µM, hits read low. 0.67% of 290,000 active. AID 2472; in the data active = activity change below about -30%
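Final compound at 57.5 uM, incubated 10 min at RT with coupling enzyme reagent (glyceraldehyde-3-phosphate), then 20 min with substrate and AmpLite Red detection. Fluorescence read at 525/598 nm; tests interference with the coupling assay, not aldolase inhibition.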
Tau fluor counter: counter-screen for tau fibril formation inhibitors | AID 1463 | 0.93% of 280,000 active | tau K18 P301L Alexa594 fluorescence, heparin fibrillization | Potency, µM (top dose mostly 57.7 µM); note: nearly all actives have a fitted effect of over 55% in size
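Human tau K18 P301L (15 uM unlabeled, 0.24 uM Alexa 594-labeled) in 100 mM sodium acetate pH 7 with 20 uM heparin, 6 hr at 37 C. ThT 30 uM added, 1 hr ambient; Alexa 594 FP and total fluorescence read at 555/632 nm.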
Tau FP inhib: tau fibrillization inhibition (FP); P10636; K18 P301L tau heparin fibrillization, Alexa594 FP, 6 h; Potency, µM (series often up to 57.7 µM), most hits filed as inhibitors; 0.39% of 280,000 active; AID 1468; note: nearly all actives have a fitted effect of over 55% in size
Target sequence (P10636 561-689 P618L limits assumed): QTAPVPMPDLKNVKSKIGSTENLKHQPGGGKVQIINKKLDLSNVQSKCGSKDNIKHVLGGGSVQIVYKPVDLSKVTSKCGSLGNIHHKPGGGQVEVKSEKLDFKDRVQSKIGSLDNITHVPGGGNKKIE
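Heparin (20 uM) drove fibril formation of recombinant tau K18 P301L, 15 uM unlabeled with 0.24 uM Alexa 594 label, for 6 hr at 37 C in 100 mM sodium acetate pH 7. Fluorescence polarization (555/632 nm) read 1 hr after 30 uM ThT.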
Tau fibril ThT: blocks human tau fibril formation measured by thioflavin T; P10636; recombinant tau K18 P301L (four-repeat tau fragment), heparin-induced fibrillization, ThT fluorescence; Potency, µM (titrated, usually from 57.4 µM), actives largely listed as inhibitors; 2.1% of 270,000 active; note: nearly all actives have a fitted effect of over 55% in size
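Aggregation was driven by heparin (20 uM final) acting on recombinant tau […] bearing P301L in 100 mM sodium acetate pH 7; fibrils were detected with Thioflavin T.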
Numbers stand for hits; i = inactive; ? = inconclusive; nt = not tested or not shown; [ ] = dose if it differs, or a comment. Unless noted, calls come from the whole dose curve; as a rule, active = well fitted curve in the direction sought with a large enough effect; inconclusive = small, poorly fitted or top-dose-only effect, or another doubt; inactive = no such curve, though single readings can be large; an effect the other way counts as inactive or inconclusive.

SMILES | USP1-UAF1 inh | FBPA coupling cs | Tau fluor counter | Tau FP inhib | Tau fibril ThT
Nc1ncnc(N2CCOCC2)c1N | i | i | i | i | i
O=[N+]([O-])c1ccc(/C=C/C2=NN(c3ccccc3)C(c3ccco3)C2)cc1 (configuration not stated) | i | i | ? | i | 3.5µM
O=C(Nc1cccc(C(F)(F)F)c1)c1cc(S(=O)(=O)N2CCCC2)c[nH]1 | i | nt | i | i | i
COc1ccc(NC(=O)c2c(NCc3ccc(OC)c(OC)c3OC)sc3c2CCC3)c(OC)c1 | i | nt | ? | i | 14µM
CCN(CC)c1ccc(C=Nc2ccc(C)cc2C)c(O)c1 | i | i | i | i | ?
COc1ccc(C2NC(=O)C(C#N)=C(S)N2c2ccc(C)cc2)cc1OC (configuration not stated) | i | i | i | ? | 32µM
O=C1C=C[C@@H](O)[C@H]2[C@@H]3C(=O)N(C4CCCCC4)C(=O)[C@@H]3CC[C@H]12 | nt | i | i[11.6 µM] | i[11.6 µM] | i[11.5 µM]
CC(=O)Nc1ccc(S(=O)(=O)NC2=C(N3CCN(C)CC3)C(=O)c3ccccc3C2=O)cc1 | ? | -51.8 | nt | nt | nt
O=C(O)Cn1cccc1C(=O)c1ccccc1 | i | i | ? | i | 8.91µM
O=C(NCC(c1ccc2c(c1)OCO2)N1CCN(c2ccccc2)CC1)c1ccc(F)c(F)c1 (configuration not stated) | i | nt | ? | i | i
CCOc1ccc(NC(=O)Nc2nnc(N3CCCCC3C)s2)cc1 (configuration not stated) | i | nt | i | i | ?
O=C(Nc1sc2c(c1C(=O)O)CCCC2)c1ccc(F)cc1 | i | i | nt | nt | nt
Cc1[nH]n(-c2ccccc2)c(=S)c1C=Nc1cccc([N+](=O)[O-])c1 | i | i | i | ? | 22.4µM
COc1ccc(-c2csc(-c3ccc(C(=O)O)cc3)n2)cc1 | i | i | i | i | i
Cc1ccc(NC(=O)C2CCCN(S(=O)(=O)c3cn(C(C)C)cn3)C2)c(C)c1 (configuration not stated) | i | nt | i | ? | i
COc1cccc(-c2nc(SCC(=O)NC3CCCC3)c(-c3ccc(C)cc3)[nH]2)c1 | i | nt | 11.2µM[quencher] | ? | i
CCOC(=O)CSc1nc2ccc(N3CCOCC3)cc2c(=O)n1Cc1ccc2c(c1)OCO2 | nt | -31.1 | ? | i | ?
COc1cc(/C=C2/SC(=Nc3ccc(O)cc3)NC2=O)ccc1O | i | i | ? | ? | 4.5µM
COc1ccccc1NC(=O)c1cc2ccc(O)cc2o/c1=N\O | i | i | ? | i | 7.08µM
Cn1cc(SCC(N)=O)c2ccccc21 | i | i | i | i | i
O=C(Nc1ccc(O)cc1)C1CC=CCC1 (configuration not stated) | ? | i | 28µM[quencher] | ? | 25µM
Cc1ccc(OCC(=O)N/N=C/c2cc([N+](=O)[O-])ccc2N2CCCCC2)cc1 | i | i | i | i | i
CCn1c2ccccc2c2cc(CN3CCN(Cc4ccc(Cl)cc4)CC3)ccc21 | ? | nt | i | i | ?
O=c1n(Cc2ccc(F)cc2)c2ccccc2c2nc(-c3ccccc3)nn12 | i | nt | i | i | i
Cc1ccc(NC(=O)CSc2nncn2C)c(C)c1 | i | nt | i | i | i
SMILES | USP1-UAF1 inh | FBPA coupling cs | Tau fluor counter | Tau FP inhib | Tau fibril ThT
O=C(CC(c1cccs1)N1Cc2ccccc2C1=O)Nc1ccccc1F (configuration not stated) | i | nt | i | i | i
CC(=O)Nc1c2c3c(cccc3n(C)c1=O)C(=O)c1ccccc1-2 | i | i | i | i | i
c1csc(-c2ccnc3ncnn23)c1 | i | i | i | i | i
Cc1nn2c(-c3ccc(F)cc3)ccnc2c1Br | i | i | nt | nt | nt
COc1ccccc1NC(=O)c1cc2cc(Br)ccc2cc1O | i | i | 6.31µM[quencher] | i | nt
COc1ccc(S(=O)(=O)NCC(c2ccco2)S(=O)(=O)c2ccc(C)cc2)cc1C (configuration not stated) | ? | nt | i | i | i
CO/N=C/c1ccc(Sc2ccccc2N)c([N+](=O)[O-])c1 | i | i | 28.2µM[quencher] | i | ?
NC(C(=O)N[C@@H]1C(=O)N2C(C(=O)O)=C(Cl)CS[C@H]12)c1ccccc1 (some centres not stated) | nt | nt | i | ? | 28µM
